Hits are enriched below; roughly 4.6% of the tested compounds scored in any of these assays.
TRHR agonist – qHTS for Small Molecule Agonists and Allosteric Enhancers of Human TRH Receptor: Primary Screen for Agonists. Thyrotropin-releasing hormone receptor (Homo sapiens), P34981. TRHR cells, calcium flux fluo-8, FDSS agonist mode. activation, % at 2 µM. hit rate 0.18% among 360,000; further: 0% is about no effect
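TRHR-expressing cells loaded with fluo-8 calcium dye; 23 nL library compound pin-transferred, kinetic FDSS fluorescence (Ex 480/Em 530) recorded about 180 s for agonist-induced calcium release, before a 10 nM TRH EC20 addition for potentiator mode.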
TRHR enhancer – qHTS for Small Molecule Agonists and Allosteric Enhancers of Human TRH Receptor: Primary Screen for Enhancers; TRHR cells, fluo-8 calcium fluorescence, EC20 TRH enhancement; enhancement, % at 2 µM; hit rate 0.66% among 360,000; AID 493056, 2011; in the data active means enhancement above about 30%; further: 0% is about no effect
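TRHR-expressing cells loaded with fluo-8 calcium dye were read kinetically (ex 480/em 530) during compound addition, then stimulated with an EC20 of TRH (10 nM final). Enhancement of the Gq-mediated intracellular calcium response was scored.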
D1 agonist – Allosteric Agonists of the Human D1 Dopamine Receptor: qHTS; HEK293 T-REx D1 cells, calcium flux, agonist mode; activation, % at 2 µM; hit rate 1% among 360,000; AID 504660, 2011; further: 0% is about no effect
Target sequence (P21728 whole entry, looked up): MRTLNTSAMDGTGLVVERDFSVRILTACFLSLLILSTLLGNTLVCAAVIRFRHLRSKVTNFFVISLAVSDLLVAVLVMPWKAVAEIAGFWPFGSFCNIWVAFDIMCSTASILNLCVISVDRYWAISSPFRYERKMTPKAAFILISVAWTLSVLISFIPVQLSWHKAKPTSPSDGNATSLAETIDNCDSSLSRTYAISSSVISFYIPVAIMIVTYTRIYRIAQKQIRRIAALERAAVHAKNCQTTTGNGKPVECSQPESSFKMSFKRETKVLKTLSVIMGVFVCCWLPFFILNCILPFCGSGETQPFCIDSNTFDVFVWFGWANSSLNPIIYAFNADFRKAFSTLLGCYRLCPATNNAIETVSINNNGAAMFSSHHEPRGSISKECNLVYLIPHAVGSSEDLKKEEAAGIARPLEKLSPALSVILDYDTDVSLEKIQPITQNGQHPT
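Tetracycline-induced HEK293 TREx D1 cells, force-coupled to calcium signalling, were dye-loaded with a no-wash calcium kit. Compound was pin-added after a 10 s baseline. Fluorescence was read kinetically at 1 cycle/s for 180 s, with calcium rises flagged as agonism.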
D1 potentiator – Potentiators of Human D1 Dopamine Receptor: qHTS; HEK293 TREx D1 cells, calcium flux, dopamine EC20 potentiation; potentiation, % at 10 µM; hit rate 0.036% among 360,000; in the data active means potentiation above about 30%; further: 0% is about no effect
D1 antagonist – Antagonist of Human D 1 Dopamine Receptor: qHTS; D(1A) dopamine receptor (Homo sapiens), P21728; HEK293 TREx D1 cells, calcium flux, dopamine EC80; active compounds read low; activity change, negative = inhibition, % at 10 µM; hit rate 3.2% among 360,000; AID 504652, 2011; in the data active means activity change below about -30%; further: on the % scale 0 is the no-effect control and ±100 the full control effect
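Cells carrying a force-coupled, tetracycline-inducible human D1 receptor report calcium flux. Each well gets a 10 s baseline, compound with 180 s monitoring, then an EC80 dopamine stimulus with a second 180 s kinetic read.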
* = called active by the depositor; nt = not tested or not shown. Unless noted, no stated cut-off is given here; in the data, active means activation above about 30%; inactive means the rest.

SMILES	TRHR agonist	TRHR enhancer	D1 agonist	D1 potentiator	D1 antagonist
COc1ccc(C2(CCN=Cc3ccc(N(C)C)cc3)CCOC(C)(C)C2)cc1 (configuration not stated)	-1	6	2	-2	-78*
CCc1ccc(-n2c(=O)c3c4c(sc3n(CC(=O)N3CCC(C)CC3)c2=O)CCC4)cc1	-1	1	-2	0	3
COc1ccc(OC)c(CNC(=O)CCCn2nc(C)c3c(C)n(-c4ccc(C)cc4)nc3c2=O)c1	-1	-1	1	-2	-2
S=c1[nH]nc(COc2ccccc2)n1/N=C/c1ccncc1	0	-4	-2	0	nt
Cc1ccc(-n2nc3c(c2NC(=O)c2ccccc2Br)CS(=O)C3)cc1 (configuration not stated)	0	3	2	-4	-43*
CCN(CC(=O)Nc1sc2c(c1C#N)CCC(C)C2)Cc1nc2ccccc2c(=O)[nH]1 (configuration not stated)	0	7	3	-13	-61*
Cc1cccc(C)c1NC(=O)N1CC=CCC1	0	-5	2	4	0
O=C(O)c1ccc(Cl)c(NCc2cccs2)c1	0	32*	0	-2	5
COC(=O)/C=C(\C)N=Nc1c(O)[nH]c2ccccc12	8	-6	144*	-4	26
CC(C)(C)OC(=O)N1CCC(c2nnc(SCc3ccccc3)o2)CC1	-2	-7	25	-3	4
Cc1cc(C(=O)OCC(=O)NC(=O)c2cccn2C)c2ccccc2n1	-1	-10	45*	-4	17
CCN(CC(=O)NC1CCS(=O)(=O)C1)S(=O)(=O)c1cc(C)ccc1C (configuration not stated)	0	-2	0	-12	-55*
O=C(COC(=O)c1cccc(S(=O)(=O)N2CCCCCC2)c1)Nc1ccccc1	1	-1	6	8	19
CCOc1c(CC2C(=O)Nc3ccc(Br)cc32)cccc1OC (configuration not stated)	-3	9	69*	-2	-41*
COc1ccc(CNC(=O)CCn2c(=O)c3cccn3c3ccc(F)cc32)cc1OC	0	8	20	-4	-43*
O=C(O)c1ccc(N/N=C/c2ccc(OC(=O)c3cccc(Cl)c3)cc2)cc1	1	0	37*	-7	-36*
O=C(CN1C(=O)NC2(CCCC2)C1=O)Nc1ccccc1N1CCCC1	0	2	4	2	-8
Cc1ccc(C)c(CN2C(=O)c3ccccc3S(=O)(=O)c3ccc(C(=O)N4CCN(c5ccccn5)CC4)cc32)c1	1	0	3	-4	1
Cc1ccccc1NC(=O)CN1CCC(n2nnc3ccccc32)CC1	-1	3	1	-1	2
COc1ccc(-n2c(O)c(/C=N/NS(=O)(=O)c3cc(C)ccc3C)c3ccccc3c2=O)cc1OC	72*	8	69*	-3	-4
Cc1cc(Br)ccc1NC(=O)CN1C(=O)C2C3CC(c4ccccc4)C(C3)C2C1=O (configuration not stated)	2	-5	1	-8	-39*
Fc1ccccc1-n1ncc2c1ncn1nc(Cc3ccccc3)nc21	-1	-2	0	0	7
COc1ccc(-c2c(C)nn(Cc3ccccc3)c2N)cc1	0	30*	1	1	-9
Cc1cc(C)c(S(=O)(=O)NCC(c2ccco2)N2CCOCC2)c(C)c1 (configuration not stated)	0	2	-4	1	nt
O=C(CCn1nnnc1CN1CCOCC1)N1CCC(c2cccc(Cl)c2)C1 (configuration not stated)	0	-3	1	-11	-80*
COc1ccc(N2CCN(C(=O)Cc3noc4ccc(C)cc34)CC2)cc1	0	-5	-2	-4	-4
COc1ccc2c(c1)NC(c1ccc(OCC(C)C)cc1)=NC(c1ccncc1)=N2	-2	8	2	0	-4
CCn1c(SCC(=O)c2cc(C)ccc2C)nc2cc(S(=O)(=O)N3CCOCC3)ccc21	0	-6	4	2	16
Cc1c(C#N)c(N)nc2c3c(sc12)NC(=O)CC3c1ccccc1 (configuration not stated)	-2	36*	1	-4	16

High-throughput results (PubChem)
